Screens deposited in PubChem by National Center for Advancing Translational Sciences (NCATS).
A selection: hits, their analogues and other compounds. The true share with any hit is near 18%.
TDP1 block: blocks human tyrosyl-DNA phosphodiesterase 1 | Q9NUW8 | recombinant TDP1, AlphaScreen DNA substrate cleavage | Potency, µM (series often up to 130 µM), actives largely listed as inhibitors | 350,000 tested, 0.28% active | AID 485290; note: nearly all actives have a fitted effect of over 40% in size
Target sequence (Q9NUW8 whole entry, looked up): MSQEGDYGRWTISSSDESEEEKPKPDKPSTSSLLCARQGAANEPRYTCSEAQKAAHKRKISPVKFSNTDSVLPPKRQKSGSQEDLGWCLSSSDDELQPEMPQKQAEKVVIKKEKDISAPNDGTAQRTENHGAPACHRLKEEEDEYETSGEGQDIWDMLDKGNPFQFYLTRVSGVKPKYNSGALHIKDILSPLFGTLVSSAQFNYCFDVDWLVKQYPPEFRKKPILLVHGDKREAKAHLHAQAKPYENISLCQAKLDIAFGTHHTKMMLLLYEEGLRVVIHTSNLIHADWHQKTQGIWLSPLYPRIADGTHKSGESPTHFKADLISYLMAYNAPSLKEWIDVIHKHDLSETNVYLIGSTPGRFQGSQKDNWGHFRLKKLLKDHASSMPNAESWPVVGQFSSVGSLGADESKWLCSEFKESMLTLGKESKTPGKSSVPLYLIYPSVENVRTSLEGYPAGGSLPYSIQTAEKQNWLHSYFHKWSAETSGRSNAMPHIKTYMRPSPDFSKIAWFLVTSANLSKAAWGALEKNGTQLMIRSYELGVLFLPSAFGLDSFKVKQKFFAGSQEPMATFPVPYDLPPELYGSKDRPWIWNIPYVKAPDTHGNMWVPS
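Signal: AlphaScreen proximity between streptavidin donor and anti-FITC acceptor beads on intact substrate. Reaction: Tdp1 1 nM, substrate 15 nM final, 5 min RT after 15 min compound preincubation.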
DT40 TDP1 no CPT: qHTS for Inhibitors of human tyrosyl-DNA phosphodiesterase 1 (TDP1): qHTS in cells in absence of CPT. DT40 Tdp1-/- hTDP1 cells, no CPT, ATP luminescence, 48 h. Potency, µM (highest dose often 46.2 µM), most hits filed as inhibitors. 420,000 tested, 15% active; note: nearly all actives have a fitted effect of over 55% in size
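Camptothecin absent (DMSO only). Human TDP1-complemented DT40 knockout cells, 400 cells/well, 37 °C for minimum 48 hr; ATP measured via CellTiter-Glo, 30 min dark incubation, luminescence.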
TDP1 cell CPT: growth inhibition of DT40 Tdp1-/-;hTDP1 cells with camptothecin (screen for TDP1 inhibitors); chicken DT40 Tdp1-/-;hTDP1 cells + 20 nM CPT, ATP luminescence, 48 h; Potency, µM (titrated, usually from 46.2 µM), hits mostly inhibitors; 420,000 tested, 12% active; note: nearly all actives have a fitted effect of over 55% in size
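Cell growth measured by CellTiter-Glo luminescence after a minimum 48 h, 37 C compound exposure with 20 nM CPT in Tdp1-knockout DT40 cells stably expressing hTDP1, seeded 400/well; qHTS titration format.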
IL1B secr inh: inhibitors of inflammasome signaling (IL-1 beta secretion). THP-1 LPS/ATP IL-1B secretion, AlphaLISA, 16 h; active compounds read low. activity change, % at 57.5 µM. 360,000 tested, 4.7% active. AID 743279; in the data active = activity change below about -50%; inconclusive = mostly about -30% to -49%
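Secreted IL-1B measured by AlphaLISA bead assay after 16 h compound exposure of THP-1 cells; compounds (final up to 57.5 uM) added 1 h before LPS (250 ng/mL) and ATP (1.25 mM) stimulation; lower signal means less secretion.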
TGFb SMAD3 inh: inhibitors of TGF-b signaling; HepG2 CAGA-GFP TGF-b/SMAD3 reporter, GFP fluorescence, 18 h; TGF-beta stimulated, 500 pg/mL final; Potency, µM (series often up to 46.1 µM), usual class: inhibitors; 410,000 tested, 1.2% active; AID 588855; note: nearly all actives have a fitted effect of over 65% in size
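First, reporter cells (HEPG2 CAGA-GFP) rested 2 h at 37 degrees C. Next, compounds were pinned in and TGF-beta added to 500 pg/mL final. After 18 h, GFP was imaged per cell and summed per well.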
HepG2 viability: counter-screen for TGF-b inhibitors: cytotoxicity in HepG2 cells; HepG2 CAGA-GFP viability, ATP luminescence, 18 h; Potency, µM (highest dose often 46.1 µM), most hits filed as cytotoxic; 410,000 tested, 0.76% active; AID 588856
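HepG2 CAGA-GFP cells (1000/well, DMEM with 1% FBS) received compound, then TGF-beta at 500 pg/mL final, and were incubated 18 hours at 37 degrees C. Viability was read by CellTiter-Glo luminescence. Media-only wells were set as complete cell-killing and DMSO as no toxicity.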
Hits are given with their value; 0 = inactive; ? = inconclusive; - = no result given. Unless noted, calls come from the whole dose curve; as a rule, active = well fitted curve in the direction sought with a large enough effect; inconclusive = small, poorly fitted or top-dose-only effect, or another doubt; inactive = no such curve, though single readings can be large; an effect the other way counts as inactive or inconclusive.

SMILES	TDP1 block	DT40 TDP1 no CPT	TDP1 cell CPT	IL1B secr inh	TGFb SMAD3 inh	HepG2 viability
COc1ccc(N2CCN(S(=O)(=O)c3ccc(-c4cc(C)no4)s3)CC2)cc1	0	0	0	0	0	0
Cc1ccnc(NC(=O)Cc2ccc(-c3ccccc3)cc2)c1	0	?	?	?	?	0
O=C(COC(=O)c1ccccc1Nc1ccccc1)c1ccccc1	-	0	0	-60	0	0
Cc1ccccc1-c1cccc([C@@H]2C[C@H]3[C@H](CON3C)CN2S(=O)(=O)c2ccccc2C)c1	-	21µM	?	0	0	0
Clc1ccc(Cn2nnc3ccccc32)cc1	?	0	0	0	?	0
CCN(C(=O)CN1C(=O)NC2(CCc3ccccc32)C1=O)C1CCCCC1 (configuration not stated)	0	0	0	0	0	0
Cc1ccc(-n2nc(CO)c(C(=O)NCc3cccs3)n2)cc1	0	0	0	-	0	0
Clc1cccc(-c2cc3nc4c(c(N5CCN(c6cnccn6)CC5)n3n2)CCCC4)c1	0	?	23.1µM	0	0	0
CCCc1nc2ccccc2n2c(-c3ccc(C)cc3)c3c(=O)n(C)c(=O)n(C)c3c12	0	26µM	23µM	-	0	0
CCOC(=O)c1cnc2ccc(OC)cc2c1NCc1ccccc1	-	?	?	0	0	0
COCc1[nH]nc2c1C(c1ccnc3ccccc13)C(C#N)=C(N)O2 (configuration not stated)	0	9.2µM	18µM	0	0	0
CCOC(=O)c1ccc(-c2cccc(-c3cc(=O)oc4cc(OC)cc(OC)c34)c2)cc1	0	?	?	0	0	0
CCc1ccc(CNC(=O)C(CC)n2nc(C)c3c(C)n(-c4ccccc4)nc3c2=O)cc1 (configuration not stated)	0	16µM	23µM	-	?	0
Cc1nn(Cc2ccc(F)cc2)c(Cl)c1/C=N/NC(=O)c1ccccc1	0	?	0	0	0	0
Cc1cccc(/C(N)=N/OC(=O)N2CCOCC2)c1	0	18µM	16µM	0	0	0
N=C(N)SCc1ccc(Cl)cc1Cl	0	18µM	23µM	-101	?	0
COc1cccc(NC(=O)CN(C)C(=O)/C=C/c2ccc(S(=O)(=O)N3CCCCCC3)cc2)c1	-	18.4µM	?	0	0	0
Cc1cc(=O)oc2c(C)c(OC(C)C(=O)Nc3ccc(N4CCC(C)CC4)cc3)ccc12 (configuration not stated)	0	0	0	0	0	0
CC(=O)Nc1ccc(Oc2nc(C(F)(F)F)nc3ccccc23)cc1	-	0	0	0	0	0
CC(C)(C)n1ncc2c(=O)n(Cc3cccc(F)c3)cnc21	-	-	-	-	0	0
O=C(NC1CCCCC1)c1cc([N+](=O)[O-])[nH]n1	0	18µM	?	0	0	0
Cc1ccc(C(=O)NCC(=O)OCc2cc(=O)n3nc(C4CCCCC4)sc3n2)cc1	0	0	0	-	?	0
COc1cc(OC)c(C(=O)O/N=C(\N)c2cccc(C)c2)cc1OC	-	?	21µM	0	0	0
O=C(O)COc1ccccc1C=NNC(=O)c1ccccc1NS(=O)(=O)c1cccs1	0	0	0	0	0	0
N#CC(c1cccc([N+](=O)[O-])c1)C(CC(=O)c1ccccc1)c1ccccc1 (configuration not stated)	-	23µM	18µM	0	0	0
SMILES	TDP1 block	DT40 TDP1 no CPT	TDP1 cell CPT	IL1B secr inh	TGFb SMAD3 inh	HepG2 viability
COc1cccc(OCC(O)CN2CCN(C(c3ccccc3)c3ccccc3)CC2)c1 (configuration not stated)	-	13µM	?	0	?	0
O=C(COC(=O)/C=C/c1ccccc1[N+](=O)[O-])NC1CC1	0	21µM	?	0	0	0
COc1ccc(-n2c(=O)/c(=C\c3cccs3)s/c2=C(/C#N)C(=O)N2CCN(C)CC2)cc1	0	23µM	0	0	0	0
O=C(/C=C/c1ccc(S(=O)(=O)N2CCOCC2)cc1)NC(=S)Nc1ccc(Cl)cc1Cl	0	?	?	-90.2	0	0
CC(C)CN(CC(C)C)c1ccc(/C=N/n2cnnc2)cc1[N+](=O)[O-]	0	?	?	-55	?	0
CC(=O)NC(C)(c1ccccc1)c1nc(-c2ccncc2)cs1 (configuration not stated)	-	0	0	0	0	0
CC1=C(C)/C(=N\OC(=O)/C=C/c2ccccc2)C=CC1=O	0	13µM	13µM	0	0	0
O=C(Cn1ncc2c1-c1ccccc1OC2)N1CCN(Cc2ccccc2)CC1	-	?	?	0	0	0
COc1ccc(OC)c(NC(=O)CSc2nnc3ccc4ccccc4n23)c1	0	21µM	?	-	0	0
CSc1ccc(CNC(=O)C2CCN(c3nnc(-n4cccc4CNc4ccc(C)cc4)s3)CC2)cc1	0	16µM	?	-	-	0
CC1CN(Cc2cc(=O)oc3cc(O)ccc23)CC(C)O1 (configuration not stated)	0	0	0	0	0	0
CC1CCCN(CC(O)COc2ccc(S(=O)(=O)N3CCCC3)cc2[N+](=O)[O-])C1 (configuration not stated)	0	0	0	0	0	0
CC(=O)OCC1(C)CN(c2ccccc2)NC1=O (configuration not stated)	0	?	21µM	0	0	0
COc1cc(C(=O)NCC(c2cccs2)S(=O)(=O)c2cccs2)cc(OC)c1OC (configuration not stated)	0	?	?	-	0	0
CCCN1CCN(C(=O)c2cc(COc3ccc4ncccc4c3)on2)CC1	-	9.2µM	23.1µM	0	0	0
